PubChem BioAssay AID588850 (Sanford-Burnham Center for Chemical Genomics, 2011)
In all, about 360,000 compounds went through this assay and about 3,100 (0.86%) were called active. Only a selection was taken, and actives are over-represented in it overall. A number with no mark means an inactive call.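 Rule for the calls: active = at least 50% inhibition at 5 µM, scaled per plate between neutral and stimulator controls; inactive = the rest.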

Assay: NF-kB reporter blockers in CF airway cells – cell-based, GFP fluorescence, uHTS, primary screen (AID 588850);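 note: PAF is a Pseudomonas aeruginosa culture filtrate used as stimulus; plate controls were PAF-stimulated DMSO wells for no effect and unstimulated DMSO wells for full effect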
Details: KKLEB NF-kB-GFP reporter, PAF-induced, GFP fluorescence overnight; at 5 µM; hits give high values

Going from `Cc1cc2c3ccccc3[nH]c(=O)n2n1` to `Cc1[nH]c2ccccc2c1SCC(=O)Nc1nccs1`, the inhibition rises from -16.8% to 1%.

First: CN(C)/C=C/c1c(C#N)c(=O)ncn1Cc1ccccc1
Second: O=c1c2c(ncn1Cc1ccccc1)nc1n2CCC1
The inhibition of the first is lower: -10.4% for the first, 1.3% for the second.

Compared with `O=C(Nc1ccc(F)cc1)Nc1nnc([C@H]2C[C@H](O)[C@@H](CO)O2)s1`, `COc1ccc(/C=C/c2nnc(NC(=O)C(C)C)s2)cc1` is higher in inhibition: 8% for the first, 17.7% for the second.

First: CCOC(=O)c1cc(C(=O)Nc2ccc(S(=O)(=O)Nc3ccc(OC)cc3)cc2)nn1C
Second: CC(=O)Nc1ccc(SCC(=O)NC(=O)c2ccc(Cl)cc2)cc1
The inhibition of the first is higher: -4.7% for the first, -19.2% for the second.

Going from `CCN(Cc1ccccc1)C(=O)CCS(=O)(=O)c1ccc2c(c1)oc(=O)n2C` to `CCN(Cc1ccccc1)C(=O)CSc1nc(C)cc2c1C(=O)OC2`, the inhibition rises from -2.4% to 5%.

Compared with `COCCN(C(=O)CCC(=O)Nc1ccccn1)C(C(=O)NCCC(C)C)c1ccc(OC)cc1` (configuration not stated), `CC(=O)c1ccc(NC(=O)C(C)N(C)CC(=O)Nc2ccccc2Cl)cc1` (configuration not stated) is higher in inhibition: -7.9% for the first, 2.6% for the second.

Going from `CCOC(=O)N1CCN(S(=O)(=O)c2ccc3c(c2)C(C)C(=O)N3)CC1` (configuration not stated) to `Cc1cc(OCCCC(=O)Nc2cc(S(=O)(=O)N3CCOCC3)ccc2N2CCOCC2)ccc1Cl`, the inhibition rises from -4% to 7.1%.

Going from `NC(=O)c1ncn([C@@H]2O[C@H](CNCc3cnc(N4CCOCC4)s3)[C@@H](O)[C@H]2O)n1` to `CCNC(=O)C1CCCN(C(=O)c2cc(F)ccc2C)CC1` (configuration not stated), the inhibition falls from -11.1% to -17.2%.

Going from `O=C(O)CSCC(=O)Nc1ccc(C(F)(F)F)cc1` to `CCOc1ccc(NC(=O)CSc2ncnc3c2sc2ccccc23)cc1`, the inhibition rises from -2.9% to 5.6%.

Compared with `Cc1ccccc1-c1ccc2c(c1)O[C@@H](CN(C)Cc1ccc(C(=O)O)cc1)[C@@H](C)CN([C@H](C)CO)S2(=O)=O`, `Cc1ccc(Cc2c(-c3ccccc3)nc3ccc(Cl)cn23)cc1` is lower in inhibition: 44.9% for the first, 20.8% for the second.

First: CC(NC(=O)c1cc2cc(Cl)ccc2oc1=N)c1ccccc1 (configuration not stated)
Second: O=C(Cn1c(NCCO)nc2ccccc21)c1ccc(Cl)cc1Cl
The inhibition of the first is higher: 23.8% for the first, 1.6% for the second.

Compared with `O=C(NCC(=O)N1CCN(c2ccccc2F)CC1)c1cccs1`, `Cc1ccc(C)c(NC(CC(=O)c2ccccc2)C(=O)OCC(=O)c2cccs2)c1` (configuration not stated) is higher in inhibition: -14.2% for the first, -4.5% for the second.

Going from `O=Nc1c(O)cc(O)c2ccccc12` to `S=c1[nH]c2ccccc2c2ccccc12`, the inhibition rises from -12.5% to -8.9%.

Going from `O=Cc1c(NCCc2cccc(F)c2)c2ccccc2[nH]c1=O` to `Cc1ccc(Cn2c(C)c(C(=O)NCc3ccccc3C(F)(F)F)sc2=O)cc1`, the inhibition falls from 5% to -26.2%.

Compared with `OCCNCCOc1ccc(Cl)c(Cl)c1`, `O=C(COC(=O)c1ccc(Cl)nc1)NCc1ccc2c(c1)OCO2` is lower in inhibition: -8.5% for the first, -9.2% for the second.

Going from `c1csc(-c2nnc(COc3ncnc4sccc34)o2)c1` to `O=C(CSc1ncnc2scc(-c3ccccc3)c12)NCc1ccc2c(c1)OCO2`, the inhibition falls from 18.1% to 13.3%.

Compared with `O=c1[nH]c(CCl)nc2cc(-c3ccc(Cl)cc3)sc12`, `Cc1ccc2nc(-c3ccco3)c(Cc3cccc(Cl)c3)n2c1` is lower in inhibition: 7.1% for the first, 2.7% for the second.

Going from `CC[N+]1(CC)CC2=Cc3ccccc3CC2C1` (configuration not stated) to `Cc1ccc(C2CCN(C(=S)Nc3cccc(Cl)c3)C2)cc1` (configuration not stated), the inhibition rises from -4% to 7.5%.

First: COc1ccc(CC(=O)c2ccc(O)cc2O)cc1OC
Second: COc1cccc(CC(=NO)c2cccc(OC)c2)c1
The inhibition of the first is lower: -7.8% for the first, 11.3% for the second.

Compared with `C=CCOc1ccccc1CNn1c(C)n[nH]c1=S`, `O=C(COc1ccc(-n2cnnn2)cc1)Nc1ccccc1Cl` is lower in inhibition: 5.7% for the first, -3.5% for the second.

First: Cc1c(Nc2nc3ccccc3nc2NS(=O)(=O)c2cccs2)c(=O)n(-c2ccccc2)n1C
Second: O=C(CSc1ccccc1)Nc1nnc(/C=C/c2ccccc2)s1
The inhibition of the first is lower: 9.5% for the first, 22.7% for the second.

First: COc1ccc(/C=C/C(=O)NC(=S)NN2CCCCC2c2cccnc2)cc1 (configuration not stated)
Second: CC(=O)c1cccc(-c2cnc3c(NC=O)cc(-c4ccc(N5CCN(C)CC5)cc4)cn23)c1
The inhibition of the first is lower: -13% for the first, 22.9% for the second.

Compared with `CCOC(=O)c1sc2nc(C)nc(SCC(N)=O)c2c1C`, `COc1cc(C(=O)NCCOC(=O)c2cccc(N(C)C)c2)cc(OC)c1OC` is lower in inhibition: 11.9% for the first, 3.4% for the second.

Compared with `Cn1c(=O)c2c(ncn2CC(=O)N/N=C/c2cn[nH]c2-c2ccc(F)cc2)n(C)c1=O`, `CCCCc1nc(NCCN)c(C#N)c2c1CSC(C)(C)C2` is higher in inhibition: -32.9% for the first, 2.5% for the second.

With `CN(C)c1ccnc2sc3c(=O)n(Cc4ccccc4)cnc3c12` the inhibition was 80.2% (active).
In the case of `O=C1Nc2ccccc2/C1=C/c1ccnc2ccccc12`, the inhibition is reported as 50.5% (active).
With `O=C(CCl)Nc1ccc(Sc2ccc(NC(=O)CCl)cc2)cc1` the inhibition was 93.7% (active).
With `COc1cc2c3c(c1)/C(=C1/SC(=S)NC1=O)C(=O)N3C(C)(C)C=C2C` the inhibition was 50.7% (active).
With `Cc1ccccc1C(CC(=O)c1cccs1)C(C#N)C#N` (configuration not stated) the inhibition was 83.8% (active).
For `OCCNc1nc(Nc2ccc(Cl)c(Cl)c2)nc2ccccc12`, the inhibition was 87.5% (active).
With `O=c1[nH]c(=S)[nH]c(O)c1/C=C1\C=Nc2ccccc21` the inhibition was 69.3% (active).
For `C=C(C)C(=O)O[C@H]1C/C(C)=C\C(=O)/C=C(\C)[C@H](O)[C@@H]2OC(=O)C(=C)[C@@H]21`, the inhibition was 74.1% (active).
In the case of `Oc1c(Cl)cc(Cl)c(Cl)c1Cc1c(O)c(Cl)cc(Cl)c1Cl`, the inhibition is reported as 65.4% (active).
In the case of `CN(C)C(=O)c1cccc(-c2cnc3sc(NCc4ccc5c(c4)OCO5)nn23)c1`, the inhibition is reported as 82.2% (active).
In the case of `Cc1ccc(Cc2c(-c3ccco3)nc3ccc(Cl)cn23)cc1`, the inhibition is reported as 66.3% (active).
For `O=C(Nc1ccc(Cl)cc1)Nc1nnc(/C=C/c2ccccc2)s1`, the inhibition was 51.2% (active).
In the case of `O=C(Nc1ccccc1Cl)/C(Cl)=C(\Cl)S(=O)c1ccccc1` (configuration not stated), the inhibition is reported as 82.8% (active).
For `NC1=CC(=O)C(=O)c2cccnc21`, the inhibition was 92.2% (active).
